Records with an inconclusive call do not appear. Activity calls are given as the source filed them. Unless noted, calls follow the shape of the dose curve; as a rule, active = well fitted curve in the direction sought with a large enough effect; inconclusive = small, poorly fitted or top-dose-only effect, or another doubt; inactive = no such curve, though single readings can be large; an effect the other way counts as inactive or inconclusive.

Assay [1] has as its target Beta-2 adrenergic receptor (Homo sapiens) (UniProt P07550). Kind of assay: qHTS validation assay of beta-arrestin-biased ligands of beta2-adrenergic receptor (AID 485366). Also: 0% is about no effect. The method, boiled down:
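Tango cells (recombinant beta2-AR with recombinant beta-arrestin; recruitment releases tTA driving luciferase) were treated with compounds titrated up to 46 microM for 18 hr at 37 degrees C. Luminescence gave %Activity, and concentration-response curves were curve-classified.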

Assay [2] is described as follows: Quantitative high throughput screen for delayed death inhibitors of the malarial parasite plastid, 96 hour incubation (AID 488745). Also: series mostly up to about 29 µM; % is scaled to controls: 0 for no effect and ±100 for the full control effect; nearly all actives have a fitted effect of over 70% in size. The procedure, abridged: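 P. falciparum carrying an integrated firefly luciferase reporter, grown in erythrocytes (2% hematocrit, 0.1% parasitemia final) in RPMI 1640/0.5% Albumax, was exposed to compound for 96 h (two generations) at 37 C, 5% CO2. Luminescence decrease indicated growth inhibition.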

Assay [3] concerns the target Thioredoxin reductase 1, cytoplasmic (Rattus norvegicus) (UniProt O89049). Kind of assay: qHTS Assay for Substrates of Mammalian Selenoprotein Thioredoxin Reductase 1 (TrxR1) (AID 488772).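 Also: NADPH fluorescence in the first read after selenite addition and not the 8 min delta; series mostly up to about 57 µM; 0% is about no effect; a drop in NADPH fluorescence below the no-compound background marks a TrxR1 substrate.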 The procedure, abridged:
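Quantitative HTS in Tris-HCl buffer at pH 7.5 with EDTA and Tween-20, using rat TrxR1, 400 uM NADPH and 400 uM selenite (final). A fall in initial NADPH fluorescence relative to background marked substrate behaviour.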

The target is the same in assay [4]. In words: qHTS Assay for Inhibitors of Mammalian Selenoprotein Thioredoxin Reductase 1 (TrxR1) (AID 488773).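 Also: drop in NADPH fluorescence over an 8 min run after selenite addition; series mostly up to about 57 µM; % is scaled to controls: 0 for no effect and ±100 for the full control effect; nearly all actives have a fitted effect of over 40% in size.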 To be noted: Potency: inhibition. The procedure, abridged: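 Steps: enzyme (90 nM) plus NADPH (400 uM final), 5 min at ~22 deg C; compound added, 15 min; selenite (400 uM final) added; fluorescence followed for 8 min. Concentration-response curves derived from the normalized delta values.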

The target of assay [5] is M-phase phosphoprotein 8 (Homo sapiens) (UniProt Q99549). In words: qHTS Validation Assay for Inhibitors for MPP8 Chromodomain Interactions with Methylated Histone Tails (AID 488949). Also: top concentration of the series differs between compounds; % is scaled to controls: 0 for no effect and ±100 for the full control effect; nearly all actives have a fitted effect of over 55% in size. The procedure, abridged: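 MPP8 (50 nM) was preincubated with biotinylated H3(1-18)K9me3 peptide (50 nM) in PBS pH 7.4, 0.01% Tween-20 for 30 min at room temperature, then with compounds for 30 min; binding was detected by AlphaScreen.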

Assay [6] concerns the target Chromobox protein homolog 1 (Homo sapiens) (UniProt P83916). In words: qHTS Validation Assay for Inhibitors of HP1-beta Chromodomain Interactions with Methylated Histone Tails (AID 488953).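 Also: loss of AlphaScreen luminescence from HP1-beta binding biotinylated H3K9me3 peptide; series mostly up to about 110 µM; % is scaled to controls: 0 for no effect and ±100 for the full control effect; nearly all actives have a fitted effect of over 50% in size.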 The method, boiled down:
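HP1-beta (50 nM) was preincubated 30 min at room temperature with biotinylated H3(1-18)K9me3 peptide (50 nM) in PBS pH 7.4, 0.01% Tween-20, then with compounds 30 min. AlphaScreen signal was read after streptavidin donor/nickel chelate acceptor beads (10 ug/mL final).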

Assay [7] addresses Thyrotropin receptor (Homo sapiens) (UniProt P16473). In words: qHTS Assay for Antagonists of the Thyroid Stimulating Hormone Receptor (AID 488980). Also: series mostly up to about 58 µM; 0% is about no effect. The procedure, abridged:
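HEK293 cells transfected with human TSHR, suspended in HEPES-buffered HBSS with 70 uM RO 20-1724, were treated with compounds plus TSH at EC80 (4 nM final). cAMP was measured by competitive HTRF (cryptate anti-cAMP antibody, cAMP-d2 acceptor).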

Assay [8] deals with D(1A) dopamine receptor (Homo sapiens) (UniProt P21728). In words: HTS Assay for Allosteric Agonists of the Human D1 Dopamine Receptor: Primary Screen for Agonists (AID 488981). Also: 0% is about no effect. The method, boiled down:
(§1)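 Calcium flux in an inducible, force-coupled HEK293 Trex D1 line (overnight at 30 C): agonist mode is the 180 s kinetic read after compound; potentiator mode is the following 180 s read after dopamine at EC20.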

The target is the same in assay [9]. In words: HTS Assay for Allosteric Agonists of the Human D1 Dopamine Receptor: Primary Screen for Potentiators (AID 488982). Also: 0% is about no effect. The procedure, abridged:
as §1

For assay [10] the target is unchanged. In words: HTS Assay for Allosteric Agonists of the Human D1 Dopamine Receptor: Primary Screen for Antagonists (AID 488983).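 Also: calcium flux response to an EC80 dopamine challenge measured with no-wash dye; % is scaled to controls: 0 for no effect and ±100 for the full control effect; nearly all actives have a fitted effect of over 65% in size.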 The procedure, abridged: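 Tetracycline-induced HEK293 T-REx cells expressing force-coupled D1 were plated overnight at 30 C, dye-loaded for calcium, and read kinetically. Compounds were pinned in, then an EC80 dopamine challenge followed after 180 s to reveal antagonism.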

A short description of assay [11]: Validation screen for small molecules that induce genotoxicity in human embryonic kidney (HEK293T) cells expressing luciferase-tagged ELG1 (AID 493106). Also: 0% is about no effect. The procedure, abridged: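 HEK293T cells expressing luciferase-tagged ELG1 were exposed to compound or DMSO vehicle for 16 hr at 37 °C, 5% CO2. Genotoxic stress raises ELG1 levels, so increased luciferase signal after ONE-Glo addition and 30 min at room temperature marks hits.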

Assay [12] deals with Thyrotropin-releasing hormone receptor (Homo sapiens) (UniProt P34981). In words: qHTS for Small Molecule Agonists and Allosteric Enhancers of Human TRH Receptor: Validation Screen for Agonists (AID 493127;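 active = calcium activation more than 3 SD above the typical response in the agonist read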;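 also: intracellular calcium rise by fluo-8 fluorescence before TRH EC20 addition; 0% is about no effect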). Particulars: TRH receptor agonist cell assay; at 2 µM; stronger effect = higher value. The method, boiled down: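 TRHR-expressing cells were plated overnight in serum-containing medium, then loaded with fluo-8 calcium dye at room temperature for 30 min–1.5 h. After a 10 s baseline, compound was pin-transferred and calcium fluorescence (ex 480/em 530) read kinetically for agonist response.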

Assay [13] can be described thus: Nrf2 qHTS screen for inhibitors: Validation (AID 493153; active = well fitted inhibition curve with a large enough effect in the main read-out, with a control signal flat, not every such curve was filed as active). To be noted: viability change: measured here: cytotoxicity max response. The procedure, abridged:
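A549 cells carrying an ARE-driven firefly luciferase reporter, in 5% FBS OPTI-MEM, were treated with compounds in concentration-response for 18-24 h at 37°C. Viability was read by CellTiter-Fluor fluorescence, then Nrf2 activity by luciferase luminescence.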

A short description of assay [14]: qHTS for Inhibitors of Cell Surface uPA Generation: Validation Assay (AID 493164).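 Also: RAW 264.7 macrophage cells exposed to compound for 18 h; 0% is about no effect.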 The procedure, abridged: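 RAW 264.7, 4000 cells/well, o/n plating; cpd 7-pt 1:5 dilution 2.45 nM–38.3 uM final; 18 h, 37 C/5% CO2; ATP-Lite, 5 s luminescence exposure.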
The target of assay [15] is Galactokinase (Homo sapiens) (UniProt P51570). In words: qHTS Validation Assay for Inhibitors of Human Galactokinase (GALK) (AID 493189). Also: 0% is about no effect. The procedure, abridged:
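GALK (5 nM) with 35 uM ATP and 100 uM galactose in HEPES pH8.0, MgCl2, NaCl, DTT, BSA; 1 h at room temperature. Residual ATP read by Kinase-Glo Plus luminescence after 10 min.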

Assay [16] is described as follows: Validation screen for small molecules that induce DNA re-replication in SW480 colon adenocarcinoma cells (AID 504364). Also: 0% is about no effect. The method, boiled down: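 SW480 cells seeded at 250 per well were exposed to compound or DMSO for 48 hr at 37 C, 5% CO2, then stained with Hoechst for 40 min. DNA content per nucleus was imaged (405 nm ex, 500-530 nm em).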
Assay [17] concerns the target Peptidyl-prolyl cis-trans isomerase NIMA-interacting 1 (Homo sapiens) (UniProt Q13526). Kind of assay: qHTS Validation Assay to Find Inhibitors of Pin1 (AID 504536; active = well fitted inhibition curve with a large enough effect in the polarisation, with a control signal flat, not every such curve was filed as active; the % refers to the polarisation;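 also: 0% = full Pin1 enzyme wells and -100% = no-enzyme wells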). The method, boiled down: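 Fluorescence polarization competition: compounds (titration) displace HiFluor-488-labeled Pin1-1b peptide from Pin1 (0.3 uM final) in pH 7.5 HEPES buffer with DTT, 10 min at room temperature; %Activity normalized to no-enzyme wells, curves fitted.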

D(1A) dopamine receptor (Homo sapiens), sequence (P21728 whole entry, looked up): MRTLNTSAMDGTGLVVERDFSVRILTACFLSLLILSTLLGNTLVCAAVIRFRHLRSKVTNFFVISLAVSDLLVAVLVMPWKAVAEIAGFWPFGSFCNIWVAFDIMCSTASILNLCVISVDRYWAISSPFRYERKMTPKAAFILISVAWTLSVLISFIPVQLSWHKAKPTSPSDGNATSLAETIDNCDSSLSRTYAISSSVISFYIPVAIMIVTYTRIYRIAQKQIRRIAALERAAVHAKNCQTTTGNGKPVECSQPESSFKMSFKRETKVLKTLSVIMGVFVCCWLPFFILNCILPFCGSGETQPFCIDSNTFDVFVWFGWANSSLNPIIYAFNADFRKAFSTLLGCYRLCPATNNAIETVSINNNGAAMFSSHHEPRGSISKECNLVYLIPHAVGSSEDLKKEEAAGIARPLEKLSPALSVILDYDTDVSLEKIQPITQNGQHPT
M-phase phosphoprotein 8 (Homo sapiens), sequence (Q99549 whole entry, looked up): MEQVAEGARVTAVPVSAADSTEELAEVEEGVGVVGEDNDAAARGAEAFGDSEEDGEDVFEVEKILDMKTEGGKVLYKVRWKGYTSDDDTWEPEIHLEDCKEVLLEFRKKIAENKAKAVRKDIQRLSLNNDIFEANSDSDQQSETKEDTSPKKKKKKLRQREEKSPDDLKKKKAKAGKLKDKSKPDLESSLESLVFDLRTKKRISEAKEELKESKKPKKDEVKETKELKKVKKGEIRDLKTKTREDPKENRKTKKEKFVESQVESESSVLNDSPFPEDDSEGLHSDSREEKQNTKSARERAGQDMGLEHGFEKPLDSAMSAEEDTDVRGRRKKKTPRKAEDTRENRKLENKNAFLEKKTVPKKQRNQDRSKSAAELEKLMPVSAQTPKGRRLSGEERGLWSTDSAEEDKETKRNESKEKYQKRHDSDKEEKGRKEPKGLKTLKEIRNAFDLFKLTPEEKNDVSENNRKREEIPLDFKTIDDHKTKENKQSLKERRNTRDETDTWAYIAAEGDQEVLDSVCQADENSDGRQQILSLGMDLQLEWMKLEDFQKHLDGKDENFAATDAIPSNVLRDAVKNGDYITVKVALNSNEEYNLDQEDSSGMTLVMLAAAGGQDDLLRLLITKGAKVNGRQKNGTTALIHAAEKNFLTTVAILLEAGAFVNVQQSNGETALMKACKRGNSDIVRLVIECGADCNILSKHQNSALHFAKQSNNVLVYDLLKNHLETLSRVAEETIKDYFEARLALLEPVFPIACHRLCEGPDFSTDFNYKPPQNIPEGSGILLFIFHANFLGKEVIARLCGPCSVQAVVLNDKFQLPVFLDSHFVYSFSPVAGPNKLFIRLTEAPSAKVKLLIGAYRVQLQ
Thioredoxin reductase 1, cytoplasmic (Rattus norvegicus), sequence (O89049 whole entry, looked up): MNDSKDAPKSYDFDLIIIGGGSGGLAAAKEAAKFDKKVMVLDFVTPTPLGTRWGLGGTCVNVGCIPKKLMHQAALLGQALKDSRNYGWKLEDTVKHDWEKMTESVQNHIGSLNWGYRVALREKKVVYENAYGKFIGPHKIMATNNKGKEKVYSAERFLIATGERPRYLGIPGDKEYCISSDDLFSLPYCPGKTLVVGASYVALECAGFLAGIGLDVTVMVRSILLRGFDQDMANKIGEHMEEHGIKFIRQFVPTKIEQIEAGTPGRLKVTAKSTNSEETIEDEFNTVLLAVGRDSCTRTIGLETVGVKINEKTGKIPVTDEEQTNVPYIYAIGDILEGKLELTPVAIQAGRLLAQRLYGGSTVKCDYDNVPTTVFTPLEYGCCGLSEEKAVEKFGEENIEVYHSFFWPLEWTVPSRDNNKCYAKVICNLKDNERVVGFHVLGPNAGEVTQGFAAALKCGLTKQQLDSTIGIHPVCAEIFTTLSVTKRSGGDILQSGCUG
Thyrotropin-releasing hormone receptor (Homo sapiens), sequence (P34981 whole entry, looked up): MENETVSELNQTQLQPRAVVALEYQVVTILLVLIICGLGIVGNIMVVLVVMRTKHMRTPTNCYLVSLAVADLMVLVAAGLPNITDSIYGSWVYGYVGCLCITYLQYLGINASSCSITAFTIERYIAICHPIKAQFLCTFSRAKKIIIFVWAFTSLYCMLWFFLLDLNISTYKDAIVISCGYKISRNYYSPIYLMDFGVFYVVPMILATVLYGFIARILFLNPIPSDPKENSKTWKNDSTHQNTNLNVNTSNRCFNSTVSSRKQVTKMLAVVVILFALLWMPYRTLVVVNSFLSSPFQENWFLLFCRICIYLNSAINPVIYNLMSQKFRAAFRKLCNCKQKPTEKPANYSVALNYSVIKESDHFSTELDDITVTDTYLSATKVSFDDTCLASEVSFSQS
Galactokinase (Homo sapiens), sequence (P51570 whole entry, looked up): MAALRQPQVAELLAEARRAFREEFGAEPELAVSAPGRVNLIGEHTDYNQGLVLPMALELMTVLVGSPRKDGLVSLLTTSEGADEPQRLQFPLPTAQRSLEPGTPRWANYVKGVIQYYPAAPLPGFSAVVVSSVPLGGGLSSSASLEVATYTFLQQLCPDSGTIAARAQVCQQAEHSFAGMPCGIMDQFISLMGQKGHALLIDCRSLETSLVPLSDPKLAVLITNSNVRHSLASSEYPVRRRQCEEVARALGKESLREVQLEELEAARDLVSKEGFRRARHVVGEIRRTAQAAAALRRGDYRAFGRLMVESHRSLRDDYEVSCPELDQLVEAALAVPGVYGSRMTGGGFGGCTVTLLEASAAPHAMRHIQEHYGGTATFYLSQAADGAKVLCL
Peptidyl-prolyl cis-trans isomerase NIMA-interacting 1 (Homo sapiens), sequence (Q13526 whole entry, looked up): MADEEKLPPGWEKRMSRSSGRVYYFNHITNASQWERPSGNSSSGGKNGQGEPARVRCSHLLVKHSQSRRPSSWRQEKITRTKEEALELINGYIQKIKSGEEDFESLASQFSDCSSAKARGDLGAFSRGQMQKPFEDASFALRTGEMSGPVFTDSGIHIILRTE
Beta-2 adrenergic receptor (Homo sapiens), sequence (P07550 whole entry, looked up): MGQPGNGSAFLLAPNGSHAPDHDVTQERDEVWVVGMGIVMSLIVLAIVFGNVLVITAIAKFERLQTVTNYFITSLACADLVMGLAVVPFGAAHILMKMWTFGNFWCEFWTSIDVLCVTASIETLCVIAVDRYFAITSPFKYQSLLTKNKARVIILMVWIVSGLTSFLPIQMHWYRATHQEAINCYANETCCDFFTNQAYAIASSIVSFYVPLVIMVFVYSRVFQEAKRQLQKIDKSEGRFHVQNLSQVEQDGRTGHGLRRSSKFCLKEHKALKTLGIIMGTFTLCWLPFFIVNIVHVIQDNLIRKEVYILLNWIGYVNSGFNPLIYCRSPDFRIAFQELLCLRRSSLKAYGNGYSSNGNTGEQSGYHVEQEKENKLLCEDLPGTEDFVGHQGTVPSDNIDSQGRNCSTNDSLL
Chromobox protein homolog 1 (Homo sapiens), sequence (P83916 whole entry, looked up): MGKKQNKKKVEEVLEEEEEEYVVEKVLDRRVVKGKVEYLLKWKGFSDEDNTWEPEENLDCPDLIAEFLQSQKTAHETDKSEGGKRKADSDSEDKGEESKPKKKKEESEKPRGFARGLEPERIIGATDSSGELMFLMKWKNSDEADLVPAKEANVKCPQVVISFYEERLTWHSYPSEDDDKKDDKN
Thyrotropin receptor (Homo sapiens), sequence (P16473 whole entry, looked up): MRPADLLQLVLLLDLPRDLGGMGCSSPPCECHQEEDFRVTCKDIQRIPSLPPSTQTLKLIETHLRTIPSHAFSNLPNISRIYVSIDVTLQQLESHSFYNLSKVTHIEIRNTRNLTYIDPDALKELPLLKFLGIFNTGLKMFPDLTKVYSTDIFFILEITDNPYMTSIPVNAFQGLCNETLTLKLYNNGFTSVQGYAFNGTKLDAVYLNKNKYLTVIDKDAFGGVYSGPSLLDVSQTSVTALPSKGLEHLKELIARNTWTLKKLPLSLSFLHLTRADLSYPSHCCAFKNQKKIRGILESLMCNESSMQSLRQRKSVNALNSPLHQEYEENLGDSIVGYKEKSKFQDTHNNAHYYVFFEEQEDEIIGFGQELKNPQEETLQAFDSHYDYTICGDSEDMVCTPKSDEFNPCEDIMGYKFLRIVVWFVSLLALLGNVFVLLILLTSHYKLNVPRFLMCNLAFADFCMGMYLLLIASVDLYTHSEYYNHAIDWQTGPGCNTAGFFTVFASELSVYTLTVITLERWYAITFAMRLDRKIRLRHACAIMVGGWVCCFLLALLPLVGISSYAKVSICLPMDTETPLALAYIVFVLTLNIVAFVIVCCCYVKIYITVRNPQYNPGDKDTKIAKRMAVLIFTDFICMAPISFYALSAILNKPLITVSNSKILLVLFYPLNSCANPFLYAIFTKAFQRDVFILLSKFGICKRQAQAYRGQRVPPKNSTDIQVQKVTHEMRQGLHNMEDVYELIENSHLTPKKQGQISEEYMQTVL

With `C1CCC(N=C(NC23CC4CC(CC(C4)C2)C3)N2CCOCC2)CC1`, the result in assay [1], in [3], in assay [7], in assay [8], in assay [9] and in [10] was inactive. Further, the result in [13], in assay [14], in [15] and in assay [16] was inactive. Besides, the Potency result in assay [2], in assay [4], in assay [5], in [6], in assay [11] and in [17] was “inactive” each time. In assay [12], the activation is 1.31% (inactive). Also, the viability change in assay [13] stood at 4.19%.
